Pf growth 96h – Primary qHTS for delayed death inhibitors of the malarial parasite plastid, 96 hour incubation; Potency, µM (series often up to 28.7 µM), inactives show at the highest dose activity change, negative = inhibition, hits mostly inhibitors; P. falciparum luciferase reporter growth, 96 h; hit rate 6.9% among 320,000; further: potency means the concentration at half of the fitted maximal effect; on the % scale 0 is the no-effect control and ±100 the full control effect
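Two parasite generations (96 h, 37 C, 5% CO2) of compound exposure in infected erythrocytes (0.05% parasitemia, 2% hematocrit). Luciferase-reporter P. falciparum; decreased luminescence indicates inhibited growth, aimed at apicoplast-acting delayed death.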
Cycloheximide cs – Cycloheximide Counterscreen for Small Molecule Inhibitors of Shiga Toxin; cell reporter, cycloheximide protein synthesis inhibition counterscreen; max response, %; hit rate 12% among 300,000; AID 2314, 2010; in the data active means max response mostly above about 13%, no sharp cut-off; inactive means mostly below about 14%; further: read at 38.3 µM for the half of the compounds with a filed dose; 0% is about no effect
Shiga inhibitor – A qHTS for Small Molecule Inhibitors of Shiga Toxin; AID 2315, 2010; inhibition, % at 38.7 µM; Vero cells, Shiga toxin protein synthesis inhibition reporter; hit rate 9.2% among 290,000; in the data active means inhibition mostly above about 28%, no sharp cut-off; inactive means mostly below about 43%; further: 0% is about no effect
Pf growth 48h – Primary qHTS for delayed death inhibitors of the malarial parasite plastid, 48 hour incubation. hit rate 5.9% among 310,000. AID 504832, 2011. P. falciparum luciferase growth in erythrocytes, 48 h. Potency, µM (series often up to 28.7 µM), inactives show top-dose activity change, negative = inhibition, actives largely listed as inhibitors; further: potency means the concentration at half of the fitted maximal effect; on the % scale 0 is the no-effect control and ±100 the full control effect
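Luciferase-expressing P. falciparum in infected erythrocytes (2% hematocrit, 0.1% parasitemia final) in RPMI 1640/0.5% Albumax were exposed to compound for 48 hours at 37 C, 5% CO2; growth read as luminescence.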
An asterisk follows results filed as active; i = inactive; ? = inconclusive; nt = not tested or not shown; ! = not confirmed by another sample; [ ] = dose if it differs, or a comment. In the library only some 21% were active in any assay of this set; here they are far more common. Unless noted, the call rests on the fitted dose curve; in most records, active means well fitted inhibition curve with a large enough effect; inconclusive means small, poorly fitted or top-dose-only effect, or another doubt; inactive means no such curve, though single readings can be large or run the other way.

SMILES	Pf growth 96h	Cycloheximide cs	Shiga inhibitor	Pf growth 48h
O=C(CNC(=O)c1ccccc1F)NC1=NCCS1	8%	9	22	88%
Cc1c2ccncc2c(C)c2c1[nH]c1ccccc12	1µM*	5	2	1µM*
OCCC1CN(Cc2ccccc2-c2ccco2)CCN1Cc1ccccc1 (stereo not drawn)	9.3µM*	-2	15	?
COc1ccc(C(=O)CSc2nc(C)cc(=O)[nH]2)cc1	?	2	-2	-3%
Cc1nn(CCC(N)=S)c2nc(-c3cccs3)cc(C(F)(F)F)c12	?	2	-18	-17%
O=C(CCN1CCc2ccccc2C1)c1ccc2c(c1)OCCO2	?	51*	95*	13%
CCN1CCN(C(=S)NC(CC(=O)c2ccccc2)c2ccccc2)CC1 (stereo not drawn)	?	-2	-4	-7%
CN(C(=O)c1ccccc1F)C(c1ccccc1)c1ccccc1	?	1	24	?
N#Cc1ccccc1S(=O)(=O)Nc1ccc2c(c1)OCCO2	?	14	15	17%
Nc1cccn2c(-c3ccc(Cl)c(Cl)c3)cnc12	i	74*	92*	i
CC(Sc1nnc(-c2ccccc2)c(-c2ccccc2)n1)C(=O)N1CCc2ccccc21 (stereo not drawn)	7.4µM*	-1	2	-27%
CC(C(=O)OCc1nnc(-c2ccccc2)o1)N1C(=O)c2ccccc2C1=O (stereo not drawn)	10%	32*	92*	36%
Cc1ccc(S(=O)(=O)Nc2cccc(C(=O)NCCCn3ccnc3)c2)cc1F	0%	nt	nt	?
CC(=O)c1cc(C(C)=O)c(C)[n+](C)c1C	24%	1	6	10µM*
COc1ccc(C2C(C(=O)c3ccco3)=C(O)C(=O)N2CCCn2ccnc2)c(OC)c1 (stereo not drawn)	?	32*	48	-5%
Clc1ccc(-c2nc3n(n2)Cc2ccccc2-3)cc1	i	66*	118*	i
CN1CCN(C(c2ccc(C(F)(F)F)cc2)c2ccc3cccnc3c2O)CC1 (stereo not drawn)	?	-3	-15	?
O=C(CSc1nnc(-c2cccc(Cl)c2)o1)Nc1ccc2c(c1)OCCO2	i	15	36*	i
CC(C)c1ccc(/C=C/c2[nH]c(=O)[nH]c(=O)c2[N+](=O)[O-])cc1	-15%	13*	19*	-13%
Cc1ccc(-c2cccc(C(=O)NCc3ccccc3)n2)c2ccccc12	13µM*	8	8	?
O=C(NC1CCCCCCC1)c1cccc(Cl)c1	49%	40*	64*	nt
O=C(c1cc2ccccc2o1)N1CCN(c2ccccc2Cl)CC1	7.4µM*	5	12	nt
C=CCn1c(C)cc(C(=O)CSc2nnc(NC(C)C)s2)c1C	4.7µM*	8	4	?
NC(=O)[C@H]1CCCN1C(=O)[C@H](Cc1cnc[nH]1)NC(=O)[C@@H]1CCC(=O)N1	nt	-7	-5	nt
COc1ccc(S(=O)(=O)N2CCCCC2)cc1NC(=O)Cc1cccs1	?	nt	nt	12µM*
SMILES	Pf growth 96h	Cycloheximide cs	Shiga inhibitor	Pf growth 48h
c1ccc(-c2csc(Cc3nnc4n3CCCCC4)n2)cc1	15%	1	7	21%
COCCCn1c(N)c(C(=O)NCc2ccco2)c2nc3ccccc3nc21	?	12	39	9.3µM*
O=C(NCC1CCCO1)C1CC(=O)N(c2cccc(Cl)c2)C1 (stereo not drawn)	31%	-1	-5	30%
COc1cccc(C2C(C(=O)c3sc(C)nc3C)=C(O)C(=O)N2CCN(C)C)c1OC (stereo not drawn)	-19%	-8	-21	4%
O=c1c(Cl)c(Cl)cnn1Cc1nnc(-c2ccc(Cl)cc2)o1	-43%	50*	63	1%
COCCCn1c(=S)[nH]c2ccc(N3CCOCC3)cc2c1=O	nt	12	-21	-12%
CCCn1c(=O)c2sccc2n2c(CCCC(=O)NCc3cccnc3)nnc12	18%	4	-2	20%
COc1cccc2cc(C(=O)N3CCN(c4ccccn4)CC3)c(=O)oc12	nt	32*	35	18%
Cc1ccccc1C(=O)NC(=S)N(C)C1CCCCC1	?	26*	31*	15µM*
COc1ccc2c(c1)/C(=C/c1cnc[nH]1)C(=O)N2	5.2µM*	-1	9	?
Cc1cccc(N2CCc3c2nc2ccccc2c3N)c1	10µM*	17*!	27*!	?
CCCCNS(=O)(=O)c1ccc(OCC(=O)N2CCN(Cc3ccc4c(c3)OCO4)CC2)cc1	10µM*	12	-5	?
O=C1CS/C(=N/N=C/c2cccs2)N1Cc1ccc(F)cc1	25%	17	16	?
CNc1nc(N)c([N+](=O)[O-])c(Nc2ccccc2OC)n1	0%	-3	15	nt
C[C@@]12C=Cc3occc3C1CC[C@@]13C[C@@H](CCC12)[C@@](O)(CO)C3 (stereo partly drawn)	nt	0	23	nt
CC(=O)N(C)c1ccc(N=Cc2c(O)ccc3ccccc23)cc1	286%	17*	25*	17%
Cc1cc(C)n(-c2ccc(F)cc2CN2CCN(C3CCCC3)C(CCO)C2)n1 (stereo not drawn)	1.7µM*	-1	-9	19%
CC(OC(=O)c1ccccc1NS(=O)(=O)c1cccc(C(F)(F)F)c1)C(=O)N(C)Cc1ccccc1 (stereo not drawn)	10µM*	-2	-16	?
COC(=O)c1ccc(COc2ccccc2[N+](=O)[O-])o1	48%	45*	73*	29%
COc1ccc2[nH]c(C)cc(=O)c2c1	-29%	-1	30	-18%
O=C(NC1CCCC1)c1ccc(CNc2c(N3CCOCC3)c(=O)c2=O)cc1	21%	-4	-13	nt
CC(=O)OC1C2CCC1C(N1CCCC1)CC2 (stereo not drawn)	nt	-3	-8	20%
O=c1c2ccccc2nc(Cc2ccccc2)n1-c1ccccc1O	?	5	-16	0%
CCn1ccnc1CN(C)C(=O)CCc1nnc(CCC2CCCCC2)o1	29%	-3	23	?
C=C(C)CNC(=S)N/N=C/c1ccco1	?	13	24	?
Oc1ccc(Nc2nc(-c3ccccc3)nc3ccccc23)cc1	-66%	-2	-6	-5%
O=C(Nc1ccc(F)cc1)Nc1ccc2c(c1)OCO2	-28%	-2	12	?
